“And” between values parts separate entries of the source, which are not always exact repeats. Equal entries are not always repeated. Values without a mark were called inactive. Records with an inconclusive call do not appear. The source made the active and inactive calls. Unless noted, the call rests on the fitted dose curve; in most records, active means well fitted curve in the direction sought with a large enough effect; inconclusive means small, poorly fitted or top-dose-only effect, or another doubt; inactive means no such curve, though single readings can be large; an effect the other way counts as inactive or inconclusive.

Here are results for 10 compounds from PubChem BioAssay (NCATS).

The subject of one test is Tov112D. In words: Primary qHTS to identify gynecologic anti-cancer compounds using libraries of approved drugs and bioactive compounds (AID 1345084). Further: nearly all actives have a fitted effect of over 55% in size. Further: potency means the concentration at half of the fitted maximal effect. Particulars: Gynecologic cancer cell panel viability, ATPlite luminescence, 48 h; series mostly up to 57.5 µM. In short, it runs like this:
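Cytotoxicity screen measuring ATP content by luciferase luminescence. Each compound is applied at five concentrations for 48 h at 37 C with 5% CO2.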
For orientation: In qHTS, concentration-response curves come from the screen itself.

Test [1] in a line: Drug repurposing screens with cells derived from glioblastoma tumor samples (AID 1345199). Further: potency means the concentration at half of the fitted maximal effect. On activity, negative = cell killing: on the % scale 0 is the no-effect control and ±100 the full control effect. On all read-outs here: nearly all actives have a fitted effect of over 40% in size. Particulars: GBM patient neurospheres viability, ATP luminescence, 48 h; for activity, negative = cell killing: at 45.9 µM (top of the series). In short, it runs like this:
(§1)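 Primary testing used CD133+ neurospheres from four GBM patients, seven concentrations, 48 h exposure and ATP-based viability; confirmation added three slower-growing patient lines.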

A further test has as its system astro. Described as above. Particulars: viability, ATP luminescence, 48 h; series mostly up to 45.9 µM. The method in brief:
as §1

The nature of test [2]: qHTS assay to identify inhibitors of the type 1 interferon - major histocompatibility complex class I in skeletal muscle: Counter screen cell viability and HiBit confirmation (AID 1347412). Further: nearly all actives have a fitted effect of over 60% in size. Further: potency means the concentration at half of the fitted maximal effect. Conditions: iHSKM muscle cells + IFN-b, HiBiT or CellTiter-Glo, 24 h; Potency: HiBiT; Viability, at 45.9 µM (top of the series). In short, it runs like this:
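Duplicate plates, pinned identically: one read for HiBiT-tagged endogenous HLA-B luminescence, the other for ATP-content viability via CellTiter Glo. Cells were genome-engineered human myoblasts given 4 ng/ml IFN-b; compounds 12-pt, 1:3 from 46 uM final; 24 hr exposure.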

In test [3] the target is Nuclear receptor subfamily 1 group I member 2 (Rattus norvegicus) (UniProt Q9R1A7). In words: qHTS assay for small molecule activators of the rat pregnane X receptor (rPXR) signaling pathway (AID 651751; call rule not given here; further: 0% is about no effect). Particulars: rPXR reporter cells, luciferase (One-Glo), 24 h.
The nature of test [4]: qHTS assay for small molecule activators of the human pregnane X receptor (PXR) signaling pathway (AID 720659; call rule not given here; further: 0% is about no effect).

Chain of Nuclear receptor subfamily 1 group I member 2 (Rattus norvegicus) (Q9R1A7 whole entry, looked up): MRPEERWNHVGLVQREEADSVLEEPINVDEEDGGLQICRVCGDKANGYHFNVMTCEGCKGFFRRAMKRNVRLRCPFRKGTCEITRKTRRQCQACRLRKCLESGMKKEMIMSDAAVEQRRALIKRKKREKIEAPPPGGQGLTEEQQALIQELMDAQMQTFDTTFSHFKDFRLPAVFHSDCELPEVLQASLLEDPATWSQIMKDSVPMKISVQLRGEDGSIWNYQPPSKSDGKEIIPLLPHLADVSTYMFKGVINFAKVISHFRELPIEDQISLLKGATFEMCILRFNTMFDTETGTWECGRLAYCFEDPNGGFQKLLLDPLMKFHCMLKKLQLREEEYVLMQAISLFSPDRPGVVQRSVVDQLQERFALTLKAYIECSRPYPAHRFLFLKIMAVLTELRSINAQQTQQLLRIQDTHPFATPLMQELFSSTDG

As for `Cc1ccc2c(c1)C1CN(C)CCC1N2` (configuration not stated), the Potency entry in the test with Tov112D and with astro was “inactive” throughout. Besides, the activity, negative = cell killing in test [1] (tumour line B) was -7.68%; in test [1] (tumour line D) it was -17.4%.
Regarding `C[C@H]1O[C@@H](O[C@H]2[C@@H](O)C[C@H](O[C@H]3[C@@H](O)C[C@H](O[C@H]4CC[C@@]5(C)[C@H](CC[C@@H]6[C@@H]5CC[C@]5(C)[C@@H](C7=CC(=O)OC7)CC[C@]65O)C4)O[C@@H]3C)O[C@@H]2C)C[C@H](O)[C@@H]1O`, the Potency with Tov112D was 89.1 nM (active); in the test on astro it was 100 nM (active); in test [2] it was 49.7 nM (active). Also, the max response in test [3] is -1.87%. For the same compound, the call in test [4] was inactive.
Consider `CN1C[C@H](CNC(=O)OCc2ccccc2)C[C@@H]2c3cccc4c3c(cn4C)C[C@H]21`, for which the Potency entry in the test on Tov112D and in the test with astro was “inactive” throughout.
On to `Cc1ccc(S(=O)(=O)N[C@@H](CCCCN)C(=O)CCl)cc1`, for which the Potency result in the test with Tov112D and in the test on astro was “inactive” each time. Further, in test [1] (tumour line B), the activity, negative = cell killing is -22.5%.
As to `C=C1C[C@@H]2[C@H](CC[C@]3(C)C(=O)CC[C@@H]23)[C@@]2(C)C=CC(=O)C=C12`, the Potency result in the test on Tov112D and in the test on astro was “inactive” throughout. In test [1] (tumour line A), the Potency is 12600 nM (active).
As to `CCN(C(C)=O)c1cccc(-c2ccnc3c(C#N)cnn23)c1`, the Potency result with Tov112D and in the test with astro was “inactive” each time. Further, the activity, negative = cell killing was -13.5% in test [1] (tumour line B) and -2.81% in test [1] (tumour line D).
Take `CCC(=O)C(CC(C)N(C)C)(c1ccccc1)c1ccccc1` (configuration not stated): the Potency entry in the test on Tov112D and in the test on astro was “inactive” in each case.
`Cc1sc2c(c1C)C(c1ccc(Cl)cc1)=N[C@@H](CC(=O)OC(C)(C)C)c1nnc(C)n1-2`: in test [2], the Potency entry is “inactive”.
On to `C#CCOC(C(=O)OCCN(C)C)(c1ccccc1)c1ccccc1`, for which the Potency entry with Tov112D and with astro was “inactive” in each case. Besides, the values for the activity, negative = cell killing in test [1] (tumour line B) and in test [1] (tumour line D) were 3.88% and 1.28%, respectively.
For `Oc1ccc(Cl)cc1Cc1ccccc1`, the Potency entry with Tov112D was “inactive”. Moreover, the activity, negative = cell killing in test [1] (tumour line B) is -24.8%. Further, in the test with astro, the Potency was 35500 nM (active). In test [3], the max response is 0.0184% and 1.61%.
